High-throughput results as filed in PubChem BioAssay.
In the library only some 3.9% were active in any assay of this set; here they are far more common.
BRCA1 expr act – increases BRCA1 expression. MCF7-BRCA1-FFLuc reporter, luminescence, 48 h; response scale: scaled: vehicle 0%, 10 µM genistein 100%. Potency, µM (highest dose often 46.1 µM), hits mostly activators. 380,000 compounds, 1.1% hits. AID 624202; note: nearly all actives have a fitted effect of over 80% in size
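48 h compound treatment of MCF7-BRCA1-FFLuc cells (phenol-red free MEM, 37 °C), then 15 min with luciferase substrate and luminescence imaging.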
VDR inhibitor – blocks the human vitamin D receptor; VDR-SRC2-3 peptide fluorescence polarization, 2 h; Potency, µM, hits mostly inhibitors; 400,000 compounds, 0.93% hits
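VDR–SRC2-3 interaction, FP format. Cmpds 23 nl via pintool, brief spin, 2 h ambient incubation.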
Tb PFK inh – inhibitors of T. brucei phosphofructokinase; T. brucei PFK, ADP-Glo luminescence; 330,000 compounds, 0.17% hits; Potency, µM (series often up to 57.5 µM), hits mostly inhibitors; AID 485367; note: nearly all actives have a fitted effect of over 60% in size
Target sequence (O15648 whole entry, looked up): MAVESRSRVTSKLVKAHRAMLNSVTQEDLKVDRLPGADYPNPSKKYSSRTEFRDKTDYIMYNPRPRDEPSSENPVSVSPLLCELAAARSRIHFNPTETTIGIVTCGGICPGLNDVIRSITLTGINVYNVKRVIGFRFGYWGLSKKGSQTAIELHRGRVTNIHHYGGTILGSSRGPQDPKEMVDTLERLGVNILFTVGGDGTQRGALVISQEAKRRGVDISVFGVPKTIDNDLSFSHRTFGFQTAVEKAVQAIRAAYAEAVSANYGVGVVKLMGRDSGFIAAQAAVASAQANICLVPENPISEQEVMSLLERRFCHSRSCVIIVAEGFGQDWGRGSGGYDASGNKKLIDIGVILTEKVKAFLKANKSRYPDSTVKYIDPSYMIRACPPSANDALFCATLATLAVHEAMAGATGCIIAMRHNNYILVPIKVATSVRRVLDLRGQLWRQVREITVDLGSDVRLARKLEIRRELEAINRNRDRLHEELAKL
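ADP-Glo luminescence quantified ADP after 45 min at room temperature, with 1.25 nM T. brucei PFK, 0.1 mM ATP and 0.5 mM fructose-6-phosphate in pH 8.0 TEA buffer. qHTS titrations up to 57 µM; curves classified by quality.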
PLK1 PBD inh – PLK1 (human) polo-box domain binding inhibition; Plk1 PBD binding of FITC phosphopeptide, fluorescence polarization; P53350; AID 720504; Potency, µM, usual class: inhibitors; 360,000 compounds, 2.8% hits; note: series mostly up to about 57 µM; nearly all actives have a fitted effect of over 65% in size
A number is an active result; i = inactive; ? = inconclusive; nt = not tested or not shown. Calls come from the whole dose curve; as a rule, active = well fitted curve in the direction sought with a large enough effect; inconclusive = small, poorly fitted or top-dose-only effect, or another doubt; inactive = no such curve, though single readings can be large; an effect the other way counts as inactive or inconclusive.

SMILES	BRCA1 expr act	VDR inhibitor	Tb PFK inh	PLK1 PBD inh
COc1cccc(CCOC(=O)c2c(-c3ccsc3)oc3c2C(OC(C)=O)CCC3)c1 (centres undefined)	i	nt	nt	i
O=c1[nH]c(-c2ccccn2)nc2sc(-c3ccccc3)cc12	i	79µM	i	11µM
COc1ccc2c(c1)CCC1C2=NN(/C(C)=C\C(C)=O)C1c1ccc(F)cc1 (centres undefined)	i	?	i	12µM
CC(C)Cc1ccc(/C=C/C(=O)NC2CC2)cc1	5.6µM	i	i	i
COC(=O)c1ccc(CSc2nnc(C)s2)cc1	i	i	i	3.4µM
O=C(C(=O)N1CCN(c2ccccc2F)CC1)c1cn(CC(=O)N2CCOCC2)c2ccccc12	i	?	i	23.8µM
Cc1c(OCC(=O)NC(Cc2ccc(Cl)cc2)C(=O)O)ccc2c(-c3ccccc3)cc(=O)oc12 (centres undefined)	i	i	i	67µM
Cc1cc(C)cc(C(=O)NCC(=O)OCC(=O)N(C)c2ccccc2)c1	i	i	i	24µM
C[C@@H]1CCCCO[C@@H](CN(C)S(=O)(=O)c2cn(C)cn2)[C@@H](C)CN([C@H](C)CO)C(=O)c2cc(NC(=O)Nc3ccc(C(F)(F)F)cc3)ccc2O1	i	nt	nt	i
CCN(CC)CCNC(=O)c1ccc(-c2nc(CS(=O)(=O)c3ccc(C)cc3)c(C)o2)cc1	nt	i	nt	nt
CC(=O)Nc1ccc(C=CC=Cc2cccc([N+](=O)[O-])c2)cc1	5µM	?	nt	i
CNc1sc(C(=O)c2ccc(F)cc2)c(N)c1-c1nc2ccccc2s1	i	i	i	21µM
Cc1c(C=O)c2cc(OCc3ccccc3)ccc2n1C	10µM	i	i	i
O=C(/C=C/c1ccco1)c1cccc([N+](=O)[O-])c1	i	71µM	nt	i
Cc1ccc(S(=O)(=O)N(C(=O)c2ccncc2)c2ccc(OC(=O)c3ccncc3)c3ccccc23)c(C)c1	i	i	?	13.4µM
CN(C)c1ccc(C2Nc3cccc4cccc(c34)N2)cc1	i	i	i	i
Cc1cccnc1NC(=S)Nc1ccc(F)cc1F	?	?	i	?
COc1ccc(-n2cc(-c3ccc(OC)c(OC)c3)[nH]c2=S)cc1	i	i	?	24µM
O=C(O)CN1C(=O)/C(=C\c2cccc(OCc3ccc(Cl)cc3Cl)c2)SC1=S	?	?	i	21µM
COc1ccc(N(C(=O)c2ccn[nH]2)C(C(=O)NC(C)(C)C)c2ccc(F)cc2)cc1 (centres undefined)	i	i	i	i
Cc1ccccc1C(=O)Nc1nnc(S(=O)(=O)N(C)Cc2ccco2)s1	i	?	i	i
O=C(O)CN1C(=O)/C(=C\c2cc(Br)ccc2OCc2ccc([N+](=O)[O-])cc2)SC1=S	i	35µM	?	21µM
Cn1ncc(Cl)c1C(=O)Nc1cccc(Cl)c1	i	?	i	23.8µM
COc1ccc(NC(=O)CN(C)CC(=O)NCCc2ccc(F)cc2)cc1	i	i	i	i
CC1(C)CC(=O)c2cnc(N3CCc4ccccc4C3)nc2C1	7.1µM	i	i	i
SMILES	BRCA1 expr act	VDR inhibitor	Tb PFK inh	PLK1 PBD inh
Cc1ccc2[nH]c(=S)cc(C)c2c1	i	i	i	5.97µM
CCOC(=O)C1(C)CCCN1C(=O)c1ccc(OC)c(OC)c1 (centres undefined)	i	nt	nt	i
COc1ccc(OC)c(NC(=O)/C=C/c2ccccc2[N+](=O)[O-])c1	i	i	i	i
CSc1nsc(NC(=O)OCc2ccc(Cl)cc2)n1	i	i	i	i
O=c1c2oc3ccccc3c2n(Cc2ccccc2Cl)c(=O)n1Cc1ccc2c(c1)OCO2	nt	i	nt	nt
Cn1c(=O)[nH]c(=O)c2c1nc(SCCO)n2Cc1ccccc1Cl	i	i	i	24µM
CCc1ccccc1NC(=O)Nc1nnc(N(CC)c2ccccc2)s1	nt	i	nt	nt
COc1ccccc1N1C(=O)C(Cl)=C(Nc2ccccc2O)C1=O	i	?	i	6.7µM
COc1ccc(C2CC(c3ccc(Cl)cc3)=NN2C(C)=O)cc1 (centres undefined)	i	?	i	i
C=C(/C=C/c1ccc(N(C)C)cc1)c1nc2ccccc2s1	i	nt	nt	nt
O=C(COc1ccc(F)cc1)N(Cc1cccc(Br)c1)C1CCS(=O)(=O)C1 (centres undefined)	i	?	i	24µM
CCn1cc2c(n1)-c1c(oc(C(=O)Nc3cccc(C(F)(F)F)c3)c1C)CC2	nt	i	nt	nt
Cc1ccc(OC(=O)c2ccc3nc(C)sc3c2)cc1	i	?	i	19µM
CCOCCCNC(=O)c1ccc2c(c1)ncn2-c1ccc(C)cc1C	i	?	i	19µM
CCOc1cc(C(=O)Nc2cc(C)ccn2)cc(OCC)c1OCC	i	i	i	i
COc1ccccc1OC1=NS(=O)(=O)c2ccccc21	i	i	i	?
O=C1C=CC(=O)N1Cc1ccncc1	i	i	nt	i
C/C(=N\NC(=S)Nc1ccccc1C)c1ccc(O)cc1	i	?	i	10.6µM
COc1ccccc1NC(=O)C(=O)/C=C(\O)c1ccccc1	2.8µM	i	i	i
Cc1cc(C)n(CC(C)NC(=O)c2cc(COc3c(F)cccc3F)on2)n1 (centres undefined)	i	?	i	18.9µM
COc1ccccc1C(=O)N/C(=C/c1ccc(Br)cc1)C(=O)N1CCCC1	i	i	i	27µM
CC1CCCCN1CCCNC(=O)c1[nH]c2ccccc2c1Sc1ccc(Cl)cc1 (centres undefined)	nt	i	nt	nt
CC(C)C[C@@H](CC(=O)N[C@H](CC(=O)N[C@@H]1CCCC[C@H]1C(=O)N[C@H](CC(=O)N[C@@H](CCC(=O)O)CC(=O)O)Cc1ccccc1)C(C)C)NC(=O)[C@@H]1CNCC[C@H]1N	nt	i	nt	nt
O=C1C(=Cc2cccc(Cl)c2)CCc2ccccc21	i	nt	nt	i
COc1cc(OC)c2c(C)cc(=O)oc2c1C(CCN1CCCC(C)C1)c1ccc(N(C)C)cc1 (centres undefined)	nt	i	nt	nt
SMILES	BRCA1 expr act	VDR inhibitor	Tb PFK inh	PLK1 PBD inh
CN(C)c1ncnc2c1ncn2-c1ccccc1	11µM	i	nt	i
CCOC(=O)c1c[nH]c2c(Cl)ccc(Cl)c2c1=O	i	i	i	i
CC1(C)CC(=O)c2cnc(N)nc2C1	i	?	i	27µM
CCOC(=O)c1ccc(NC(=O)CC2Nc3cc(C)c(C)cc3NC2=O)cc1 (centres undefined)	nt	i	nt	nt
Cc1cc(C(=O)c2cccs2)c(N)s1	i	?	i	23.8µM
NC(=S)c1ccc[n+]([O-])c1	i	50µM	nt	19µM
C=Cc1ccc(CSc2nc(-c3ccccc3Cl)nc3c2Cc2c(CO)cnc(C)c2O3)cc1	nt	i	nt	nt
O=C(CSc1nncs1)NC(=O)Nc1ccc2c(c1)OCCO2	4.47µM	i	i	i
O=C(CSc1ccccc1C(=O)O)NC12CC3CC(CC(C3)C1)C2	i	i	i	29.9µM
COc1ncc2nc(-c3cccc(C#N)c3)c(=O)n(CCC#N)c2n1	nt	i	nt	nt
CCCCC(=O)NNC(=S)NC(=O)c1cccc([N+](=O)[O-])c1	i	?	i	?
COc1cc(/C=C/C(=O)c2ccc([N+](=O)[O-])o2)ccc1O	i	?	i	i
O=C(CNC(=O)c1[nH]cnc1C(=O)N[C@@H](Cc1ccccc1)C(=O)OCc1ccccc1)OCc1ccccc1	i	i	i	i
